Data as given in PubChem BioAssay (Tox21).
Results filed as inconclusive are left out. Where a call stands in place of a potency, no number is given. Active and inactive are the calls of the source. Calls come from the whole dose curve; as a rule, active = well fitted inhibition curve with a large enough effect in the repeat runs; inconclusive = weak or mixed curves; inactive = no such curve, though single readings can be large or run the other way.

target: Cytochrome P450 1A2 (Homo sapiens) (UniProt P05177); experiment: Cytochrome P450 Family 1 Subfamily A Member 2 (CYP1A2) small molecule antagonists: luciferase reporter qHTS assay (AID 1671199); settings: P450-Glo CYP1A2 enzyme, luciferin luminescence, 1 h; series mostly up to 53 µM; note: nearly all actives have a fitted effect of over 50% in size
Sequence (P05177 whole entry, looked up): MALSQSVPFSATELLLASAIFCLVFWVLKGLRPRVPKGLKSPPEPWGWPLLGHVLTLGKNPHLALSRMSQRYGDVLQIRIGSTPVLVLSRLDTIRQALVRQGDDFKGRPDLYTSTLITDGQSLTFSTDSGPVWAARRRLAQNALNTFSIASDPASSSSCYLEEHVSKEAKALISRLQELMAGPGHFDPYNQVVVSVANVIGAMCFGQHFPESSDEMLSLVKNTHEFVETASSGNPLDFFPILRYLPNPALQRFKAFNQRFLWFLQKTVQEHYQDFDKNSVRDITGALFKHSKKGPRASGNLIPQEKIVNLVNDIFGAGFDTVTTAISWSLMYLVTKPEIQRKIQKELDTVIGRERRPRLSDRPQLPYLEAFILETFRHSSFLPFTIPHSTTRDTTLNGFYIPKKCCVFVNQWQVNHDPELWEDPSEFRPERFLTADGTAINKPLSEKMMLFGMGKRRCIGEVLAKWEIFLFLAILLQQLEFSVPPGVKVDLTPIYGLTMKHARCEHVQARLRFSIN
From the text: National Center for Advancing Translational Sciences [NCATS]
U.S. Environmental Protection Agency [EPA]
National Institutes of Environmental Health Sciences [NIEHS]
National Toxicology Program [NTP]
U.S. Food and Drug Administration [FDA]
Cytochrome P450 (CYP) enzymes are membrane-bound hemeproteins that play a key role in metabolism of drugs and xenobiotics. Evaluation of the effect of chemicals on CYP isozymes is useful to minimize the adverse drug reactions and toxicities in drug development process. Tox21 chemicals were tested for their effect on CYP enzyme activities by using P450-Glo (TM) screening systems (Promega Corporation, Madison, WI). These systems provide a luminescent method containing proluciferin substrates and are converted to luciferin products by CYP isozymes. The luciferin products formed are detected with a luciferin detection reagent, and the amount of light produced is proportional to CYP activity. P450-Glo (TM) CYP1A2 screening system (Catalog. No. V9770) was used to detect the compounds that interfere in CYP1A2 activity. The positive control compound used for CYP1A2 assay is furafylline (Sigma-Aldrich, St. Louis, MO).
Tox21 Assay Protocol Summary:
Two ul of enzyme-substrate mix was dispensed into medium binding white/solid 1536-well plates (Greiner Bio-One North America Inc., Monroe, NC) using a BioRaptr Flying Reagent Dispenser (FRD, Beckman Coulter, Brea, CA). Compounds dissolved in DMSO and positive control (furafyllline) were transferred to the assay plates at 23 nl using a Pintool station (Wako, San Diego, CA). The assay plates were incubated at room temperature for 10 min. Then 2 ul of NADPH regeneration solution was added to each well of the assay plates using an FRD and incubated at room temperature for 1 h. The reaction was stopped by adding 4 ul of detection reagent using an FRD and after 20 min incubation at room temperature the luminescence signal was measured using a ViewLux plate reader (Perkin Elmer, Shelton, CT). Data were expressed as relative luminescence units.
Potency is the fitted concentration of half-maximal effect.

Row | SMILES | Potency
1 | CCOC(=O)c1ccc(O)c(O)c1 | 27.5 µM (active)
2 | O=C1NCCN1CCO | inactive
3 | Clc1ccc(Nc2nnc(Cc3ccncc3)c3ccccc23)cc1 | 1.44 µM (active)
4 | Cc1ccc2c(Br)cc(Br)c(O)c2n1 | 36.3 µM (active)
5 | O=C(Nc1cccc2c(=O)cc(-c3nn[nH]n3)oc12)c1ccc(OCCCCc2ccccc2)cc1 | inactive
6 | COC(=O)c1nc(Cl)c(Cl)nc1N | 4.36 µM (active)
7 | Nc1ccc(N=Nc2ccccc2)c(N)c1 | 7.8 µM (active)
8 | CCCCCCCCOc1ccc(C(=O)O)cc1 | inactive
9 | CCOC(C)=O | inactive
10 | CCCCCC[C@@H](O)C/C=C\CCCCCCCC(=O)OCC(O)CO (stereo not given in full) | inactive
11 | Cc1cc(C)cc(N)c1 | 36 µM (active)
12 | O=C(Cn1ccnc1[N+](=O)[O-])NCCO | inactive
13 | COc1cc(C(=O)NC2CCN(C)CC2)ccc1Nc1ncc2c(n1)N(C1CCCC1)CC(F)(F)C(=O)N2C | inactive
14 | CC(=O)OCC(=O)NCCCOc1cccc(CN2CCCCC2)c1 | inactive
15 | CC(=O)Nc1cc(S(=O)(=O)O)cc2cc(S(=O)(=O)O)c(N=Nc3ccccc3)c(O)c12 | 31.7 µM (active)
16 | CCC(=O)OC | inactive
17 | Cc1ccccc1S | 50.7 µM (active)
18 | O=C=Nc1ccc(Cl)c(Cl)c1 | 35 µM (active)
19 | C=C(C)[C@@H]1CCC2=CCC[C@@H](C)[C@]2(C)C1 | inactive
20 | CC1CC(OC(=O)C(O)c2ccccc2)CC(C)(C)N1C (stereo not given) | inactive

Row | SMILES | Potency
21 | CC(C)=CCC/C(C)=C/CC/C(C)=C/C(=O)OCC(=O)[C@@]1(O)CC[C@H]2[C@@H]3CCC4=CC(=O)C=C[C@]4(C)[C@H]3[C@@H](O)C[C@@]21C | inactive
22 | Brc1cc2ccccc2c2ccccc12 | 0.32 µM (active)
23 | O[C@@H]1CO[C@H]2[C@@H]1OC[C@@H]2O | inactive
24 | CC(C)(C)C(=O)C(=O)O | inactive
25 | COC(=O)[C@H]1[C@H]2C[C@@H]3c4[nH]c5cc(OC)ccc5c4CCN3C[C@H]2C[C@@H](OC(=O)/C=C/c2ccc(O)c(OC)c2)[C@@H]1OC | inactive
26 | COc1ccccc1N1CCN(CCCCNC(=O)c2ccc(-c3ccc(C(C)=O)cc3)cc2)CC1 | inactive
27 | CC(CO)CO | inactive
28 | C=C/C(C)=C/C/C=C(\C)CCC=C(C)C | inactive
29 | CC(=O)Nc1ccc(C)cc1C | inactive
30 | CN1CCCC(n2nc(Cc3ccc(Cl)cc3)c3ccccc3c2=O)CC1 (stereo not given) | inactive
31 | C=COCC(C)C | inactive
32 | Nc1nc2ccc([N+](=O)[O-])cc2s1 | 9.74 µM (active)
33 | N#CCCN(CCO)CCO | inactive
34 | C=CC(=O)OCC1CC2CC1C1CCC(COC(=O)C=C)C21 (stereo not given) | 35.6 µM (active)
35 | C(=C\c1ccccc1)/c1ccccc1 | 4.99 µM (active)
36 | Cc1cc(=O)c2c(O)c3c(O)cc(=O)c4c3c3c(cc(O)c1c23)C(C)(C)C=4O | inactive
37 | COc1cc(C(=O)NCCCCCC(=O)O)cc(OC)c1OC | inactive
38 | Cc1c(C)c2c(c(C)c1OC(=O)CCC(=O)OCCO)CC[C@@](C)(CCC[C@H](C)CCC[C@H](C)CCCC(C)C)O2 | 27.5 µM (active)
39 | CCCC(C(=O)OCCN(CC)CC)(c1ccccc1)c1ccccc1 | inactive
40 | CN(C)CCN1C(=O)c2ccccc2N(C)c2ccccc21 | inactive
